# Experimental data reported in PubChem BioAssay.
# Results filed as inconclusive are left out. Activity calls are given as the source filed them.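 Rule for the calls, unless noted: active = thallium flux through the channel raised or lowered by more than 3 SD from vehicle-only wells, actives on both sides; inactive = the rest.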
# Assays:
# [1] = modulation of C. elegans fzo-1 (AID 1259413; call rule not given here;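 note: fzo-1 mutant C. elegans worms in liquid wells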); conditions: C. elegans fzo-1 modulator screen, mean read-out; stronger effect = higher value
# F380Y = experiment: BK channel mutant inhibitors and activators – cell-based, U2OS BacMam, thallium flux, beta subunits, selectivity assay, profiling panel (AID 1259406); conditions: U2OS BacMam BK variants, at 30 µM;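 note: initial slope of Thallos dye fluorescence rise after thallium is added; log ratio against the mean of 0.3% DMSO vehicle wells on the same plate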
# F380Y/beta1 = experiment: as above; conditions: U2OS BacMam BK variants, at 30 µM
# F380Y/beta2Delta = experiment: as above; conditions: U2OS BacMam BK variants, at 30 µM
# F380Y/beta4 = experiment: as above; conditions: U2OS BacMam BK variants, at 30 µM
# [2] = molecular target: Calcium-activated potassium channel subunit alpha-1 (Homo sapiens) + Leucine-rich repeat-containing protein 26 (Homo sapiens) (UniProt Q12791+Q2I0M4); experiment: as above; conditions: U2OS BacMam BK variants, F380Y/Slo1WT/gamma1, at 30 µM
# Calcium-activated potassium channel subunit alpha-1 (Homo sapiens) + Leucine-rich repeat-containing protein 26 (Homo sapiens), sequence (Q2I0M4 whole entry, looked up, one chain of several): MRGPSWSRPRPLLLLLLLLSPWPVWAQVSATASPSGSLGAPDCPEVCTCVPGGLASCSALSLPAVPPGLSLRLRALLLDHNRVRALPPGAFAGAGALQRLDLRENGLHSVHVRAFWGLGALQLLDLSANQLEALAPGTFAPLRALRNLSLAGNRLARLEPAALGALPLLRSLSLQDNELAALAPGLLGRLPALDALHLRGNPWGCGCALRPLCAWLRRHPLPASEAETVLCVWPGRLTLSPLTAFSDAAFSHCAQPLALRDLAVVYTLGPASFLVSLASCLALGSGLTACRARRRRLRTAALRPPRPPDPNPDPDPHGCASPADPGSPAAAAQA
# R275C = experiment: as above; conditions: U2OS BacMam BK variants, at 30 µM
# R275C/beta1 = experiment: as above; conditions: U2OS BacMam BK variants, at 30 µM
# R275C/beta2Delta = experiment: as above; conditions: U2OS BacMam BK variants, at 30 µM
# R275C/beta4 = experiment: as above; conditions: U2OS BacMam BK variants, at 30 µM
# R275C/Slo1WT/beta2 = experiment: as above; conditions: U2OS BacMam BK variants, at 30 µM
# [3] = molecular target: Huntingtin (Homo sapiens) (UniProt P42858); experiment: mutant huntingtin aggregation blockers – QA1, dose response (AID 1584); conditions: in vitro mutant huntingtin aggregation assay; confirmation test; at 10 µM; stronger effect = lower value
# Huntingtin (Homo sapiens), sequence (P42858 whole entry, looked up): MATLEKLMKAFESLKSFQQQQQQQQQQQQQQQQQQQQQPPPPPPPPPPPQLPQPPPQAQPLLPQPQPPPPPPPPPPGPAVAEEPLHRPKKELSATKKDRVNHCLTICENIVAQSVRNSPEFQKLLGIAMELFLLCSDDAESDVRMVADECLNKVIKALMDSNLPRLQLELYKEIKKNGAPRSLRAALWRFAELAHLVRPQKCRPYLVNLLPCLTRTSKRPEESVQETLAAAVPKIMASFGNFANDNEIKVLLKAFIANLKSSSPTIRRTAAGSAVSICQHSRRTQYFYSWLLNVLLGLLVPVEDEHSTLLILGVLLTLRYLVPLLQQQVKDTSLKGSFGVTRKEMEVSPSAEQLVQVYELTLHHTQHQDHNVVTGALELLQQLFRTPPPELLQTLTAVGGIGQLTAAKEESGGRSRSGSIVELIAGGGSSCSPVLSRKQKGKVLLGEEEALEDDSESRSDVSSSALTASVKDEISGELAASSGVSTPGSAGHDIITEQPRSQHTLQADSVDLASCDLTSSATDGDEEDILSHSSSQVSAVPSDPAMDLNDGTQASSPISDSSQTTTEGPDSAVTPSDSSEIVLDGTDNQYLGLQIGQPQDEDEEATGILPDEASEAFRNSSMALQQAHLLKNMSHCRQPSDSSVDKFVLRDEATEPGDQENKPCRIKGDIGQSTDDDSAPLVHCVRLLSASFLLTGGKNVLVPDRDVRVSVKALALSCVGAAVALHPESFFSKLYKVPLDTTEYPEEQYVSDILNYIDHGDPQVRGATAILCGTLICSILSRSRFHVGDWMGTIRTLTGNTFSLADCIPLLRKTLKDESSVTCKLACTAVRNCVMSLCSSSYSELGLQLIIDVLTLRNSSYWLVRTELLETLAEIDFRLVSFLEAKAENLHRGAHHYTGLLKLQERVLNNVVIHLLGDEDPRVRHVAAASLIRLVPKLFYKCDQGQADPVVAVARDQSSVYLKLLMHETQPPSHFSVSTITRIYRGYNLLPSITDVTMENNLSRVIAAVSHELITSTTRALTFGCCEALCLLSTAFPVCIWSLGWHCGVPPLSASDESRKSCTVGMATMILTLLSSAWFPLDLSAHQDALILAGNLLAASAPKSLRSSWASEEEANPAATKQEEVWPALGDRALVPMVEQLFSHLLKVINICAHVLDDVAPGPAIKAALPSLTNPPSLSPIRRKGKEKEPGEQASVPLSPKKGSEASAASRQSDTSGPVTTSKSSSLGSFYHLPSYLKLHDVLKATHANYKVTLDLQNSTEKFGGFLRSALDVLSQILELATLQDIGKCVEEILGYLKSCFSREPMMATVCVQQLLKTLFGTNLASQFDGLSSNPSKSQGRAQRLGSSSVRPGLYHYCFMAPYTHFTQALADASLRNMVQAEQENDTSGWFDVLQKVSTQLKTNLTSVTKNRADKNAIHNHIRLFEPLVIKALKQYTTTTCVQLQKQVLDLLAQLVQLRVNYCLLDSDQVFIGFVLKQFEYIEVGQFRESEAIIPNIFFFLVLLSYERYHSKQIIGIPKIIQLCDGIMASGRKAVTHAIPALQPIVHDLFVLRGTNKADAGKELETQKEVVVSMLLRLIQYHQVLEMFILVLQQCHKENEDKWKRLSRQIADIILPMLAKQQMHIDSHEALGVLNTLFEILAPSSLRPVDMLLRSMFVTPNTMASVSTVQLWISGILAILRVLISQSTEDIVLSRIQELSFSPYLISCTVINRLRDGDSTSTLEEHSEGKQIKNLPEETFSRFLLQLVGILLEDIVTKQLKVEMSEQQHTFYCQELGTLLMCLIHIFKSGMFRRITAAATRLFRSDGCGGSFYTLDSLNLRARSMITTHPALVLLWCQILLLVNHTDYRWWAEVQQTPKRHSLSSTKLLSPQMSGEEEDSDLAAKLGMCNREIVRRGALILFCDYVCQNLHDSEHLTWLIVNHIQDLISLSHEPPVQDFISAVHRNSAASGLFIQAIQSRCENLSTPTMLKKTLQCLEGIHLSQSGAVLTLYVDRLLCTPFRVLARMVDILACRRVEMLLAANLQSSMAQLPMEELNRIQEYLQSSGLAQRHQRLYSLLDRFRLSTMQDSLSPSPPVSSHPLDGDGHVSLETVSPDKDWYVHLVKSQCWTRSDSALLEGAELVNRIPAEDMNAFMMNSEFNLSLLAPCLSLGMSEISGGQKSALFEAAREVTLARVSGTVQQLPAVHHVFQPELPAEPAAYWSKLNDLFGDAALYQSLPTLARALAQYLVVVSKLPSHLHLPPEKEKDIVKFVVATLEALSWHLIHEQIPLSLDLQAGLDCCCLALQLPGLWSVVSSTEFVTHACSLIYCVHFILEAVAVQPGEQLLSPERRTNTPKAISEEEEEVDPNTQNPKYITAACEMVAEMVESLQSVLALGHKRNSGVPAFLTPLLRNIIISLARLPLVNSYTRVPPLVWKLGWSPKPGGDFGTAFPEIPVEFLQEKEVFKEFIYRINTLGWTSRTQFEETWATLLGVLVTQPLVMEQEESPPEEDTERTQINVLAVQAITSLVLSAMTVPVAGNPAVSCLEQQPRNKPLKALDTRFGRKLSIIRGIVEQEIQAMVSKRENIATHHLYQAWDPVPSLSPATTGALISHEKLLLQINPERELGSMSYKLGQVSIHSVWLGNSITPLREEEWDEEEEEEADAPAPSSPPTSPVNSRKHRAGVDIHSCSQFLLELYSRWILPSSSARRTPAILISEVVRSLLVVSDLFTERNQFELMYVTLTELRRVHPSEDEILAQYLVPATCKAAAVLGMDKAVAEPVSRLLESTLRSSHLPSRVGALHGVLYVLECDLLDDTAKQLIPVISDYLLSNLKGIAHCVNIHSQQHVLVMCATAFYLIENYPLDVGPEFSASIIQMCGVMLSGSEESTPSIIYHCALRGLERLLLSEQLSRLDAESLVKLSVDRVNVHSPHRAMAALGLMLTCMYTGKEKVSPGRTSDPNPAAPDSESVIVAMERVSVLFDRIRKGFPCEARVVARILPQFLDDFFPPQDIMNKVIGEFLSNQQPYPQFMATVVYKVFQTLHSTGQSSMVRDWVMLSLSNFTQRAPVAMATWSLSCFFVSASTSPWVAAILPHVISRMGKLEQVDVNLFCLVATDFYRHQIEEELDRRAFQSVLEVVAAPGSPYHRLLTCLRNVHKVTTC
# [4] = chitosan synthesis blockers in C. neoformans – flow cytometry, Cibacron Brilliant Red staining (AID 1347148; call rule not given here;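 note: compound exposure lasted three days at 37 degrees C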); conditions: Cryptococcus neoformans chitosan, stronger effect = lower value; at 10 µM unless noted
# [5] = rescue of PC12 cells from polyQ htt toxicity – LDH release (AID 1610); conditions: PC12 mutant huntingtin toxicity, final LDH at 4 uM, stronger effect = lower value
compound,measurement,setting,value
COc1cc2c(cc1OC)[C@@]13CCN4CC5=CCO[C@H]6CC(=O)N2[C@H]1[C@H]6[C@H]5C[C@H]43,mean signal,[1],265 (inactive)
same,log fold change Tl+ flux,F380Y,0.0307 (inactive)
same,log fold change Tl+ flux,F380Y/beta1,-0.0206 (inactive)
same,log fold change Tl+ flux,F380Y/beta2Delta,-0.0179 (inactive)
same,log fold change Tl+ flux,F380Y/beta4,0.0166 (inactive)
same,log fold change Tl+ flux,[2],-0.0482 (inactive)
same,log fold change Tl+ flux,R275C,-0.0395 (inactive)
same,log fold change Tl+ flux,R275C/beta1,0.0112 (inactive)
same,log fold change Tl+ flux,R275C/beta2Delta,-0.0452 (inactive)
same,log fold change Tl+ flux,R275C/beta4,-0.00487 (inactive)
same,log fold change Tl+ flux,R275C/Slo1WT/beta2,-0.0314 (inactive)
C=CCN1CC[C@]23c4c5ccc(O)c4O[C@H]2C(=O)CC[C@@]3(O)[C@H]1C5,log fold change Tl+ flux,F380Y,-0.039 (inactive)
same,log fold change Tl+ flux,F380Y/beta1,0.0814 (inactive)
same,log fold change Tl+ flux,F380Y/beta2Delta,0.0141 (inactive)
same,log fold change Tl+ flux,F380Y/beta4,0.0525 (inactive)
same,log fold change Tl+ flux,[2],-0.00699 (inactive)
same,log fold change Tl+ flux,R275C,0.034 (inactive)
same,log fold change Tl+ flux,R275C/beta1,0.000161 (inactive)
same,log fold change Tl+ flux,R275C/beta2Delta,0.0302 (inactive)
same,log fold change Tl+ flux,R275C/beta4,0.00421 (inactive)
same,log fold change Tl+ flux,R275C/Slo1WT/beta2,0.0157 (inactive)
CC(C)CC(N(C)C)C1(c2ccc(Cl)cc2)CCC1 (stereo unspecified),mean signal,[1],232 (inactive)
O=C1C=CC(=O)c2c(O)cccc21,aggregation ratio,[3],0.312
same,fold fluorescence,[4],2.01 [at 287.1 µM] (active)
O=C1C=C2C(=CCOC2O)O1 (stereo unspecified),normalised LDH release,[5],0.848
COc1cccc2c1cc([N+](=O)[O-])c1c(C(=O)O)cc3c(c12)OCO3,fold fluorescence,[4],4.86 [at 146.5 µM] (inactive)
